# High-throughput results from PubChem BioAssay.
# The list is not random: actives were taken first. Their share in the collection is about 7.4%.
# DAT uptake mod: human DAT dopamine uptake with cocaine, either direction; Q01959; LLC-PK1 hDAT cells, [14C]-dopamine uptake with cocaine IC80; actives deviate in either direction; B-score at 10 µM; 1.3% of 110,000 active;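 active = Z score or B-score, a plate-position-corrected score, falls beyond the plate's 99.7% confidence bounds, in either direction; inactive = both scores lie inside the 99.7% bounds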;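 also: scored against the spread of the other compound wells on the same plate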
# Target sequence (Q01959 whole entry, looked up): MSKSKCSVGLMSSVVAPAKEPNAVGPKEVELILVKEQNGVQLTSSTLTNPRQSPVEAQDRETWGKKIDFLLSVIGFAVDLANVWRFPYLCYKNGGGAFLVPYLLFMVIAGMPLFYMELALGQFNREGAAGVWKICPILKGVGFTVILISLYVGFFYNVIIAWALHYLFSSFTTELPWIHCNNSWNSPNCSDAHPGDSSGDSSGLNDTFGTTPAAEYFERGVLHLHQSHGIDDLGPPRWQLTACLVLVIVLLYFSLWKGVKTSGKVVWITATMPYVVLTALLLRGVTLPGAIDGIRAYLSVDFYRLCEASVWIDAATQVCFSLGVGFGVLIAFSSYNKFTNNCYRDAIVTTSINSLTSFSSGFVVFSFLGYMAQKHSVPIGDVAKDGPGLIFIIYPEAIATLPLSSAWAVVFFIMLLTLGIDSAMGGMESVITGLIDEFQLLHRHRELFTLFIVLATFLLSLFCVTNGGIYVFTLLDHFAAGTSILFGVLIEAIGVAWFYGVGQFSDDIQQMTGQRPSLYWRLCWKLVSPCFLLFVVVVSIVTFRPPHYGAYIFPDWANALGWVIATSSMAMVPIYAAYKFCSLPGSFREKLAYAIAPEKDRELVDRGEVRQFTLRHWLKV
# FXIa mix inh: factor XIa (human) inhibition, mixture screen | P03951 | inhibition, % at 5 µM | AID 680 | purified FXIa, fluorogenic substrate, pooled mixtures | 0.19% of 62,000 active;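 also: each value is inhibition by a whole ten-compound pool holding the compound; 0% = enzyme with no mixture and 100% = wells lacking enzyme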
# FXIIa inh mix: inhibitors of human coagulation factor XIIa, pooled mixtures; P00748; purified FXIIa, fluorogenic substrate; inhibition, % at 5 µM; 0.2% of 62,000 active; AID 684;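 also: 0% = enzyme without compound and 100% = no enzyme blank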
# M1 agonist: activates the M1 muscarinic receptor | CHO-M1 cells, Fluo-4 calcium fluorescence, agonist mode; active compounds read high | B-score at 10 µM | 3% of 64,000 active;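 active = fluorescence rise, raw or as B-score row- and column-corrected plate score, outside the 99.7% band of its plate's samples, either direction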
# D1 allo mod: allosteric modulators of human D1 dopamine receptor | P21728 | HEK293 D1, CRE-luciferase, dopamine EC30 potentiation; actives deviate in either direction | B-score at 10 µM | 5.9% of 58,000 active | AID 641;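 active = luminescence count or its row- and column-corrected plate score outside the 99.7% band of the plate's sample wells, on either side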
# M1 antagonist: blocks the rat M1 muscarinic receptor response to acetylcholine; P08482; 3.4% of 64,000 active; CHO-M1 cells, Fluo-4 calcium, ACh EC80 antagonist mode; active compounds read low; B-score at 10 µM; AID 628;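 active = calcium fluorescence response, raw or row-and-column corrected B-score, differing from the plate sample mean either way at a set confidence level, mostly lower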
# M1 ag confirm: confirmation of rat M1 muscarinic receptor agonists; 19% of 1,700 active; fluorescence change (max-min) at 10 µM; AID 1488; shares compounds with M1 agonist; CHO-M1 cells, Fluo-4 calcium fluorescence, agonist mode; actives lie on both sides;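 active = fluorescence change differs from the solvent-only DMSO control mean at a set confidence level in both duplicate runs; inconclusive = differs from solvent-only control mean in just one of two runs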;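 also: an EC20 dose of acetylcholine follows compound addition during the same imaging run; raw fluorescence intensity difference in instrument units with no normalization to controls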
# M4 ag counter: rat M4 muscarinic agonism, M1 counter-screen. shares compounds with M1 agonist. CHO M4/Gqi5 cells, Fluo-4 calcium fluorescence, agonist mode; actives lie on both sides. fluorescence change (max-min) at 10 µM. 9% of 1,700 active;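 active = fluorescence change differing from the plate's solvent-only control wells at 99.7% confidence in both duplicates, whether higher or lower; inconclusive = differs from solvent controls in only one of two duplicates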
# * hit, by the source's call; ? = inconclusive; nt = no result given. Rule as the data show it, unless noted: active = inhibition above about 20% (passing the limit was not always enough); inactive = the rest.
SMILES,DAT uptake mod,FXIa mix inh,FXIIa inh mix,M1 agonist,D1 allo mod,M1 antagonist,M1 ag confirm,M4 ag counter
Cc1cc(NC(=O)CSc2cn(CCNC(=O)c3ccc(F)cc3)c3ccccc23)no1,0.73,6,11,4.2*,0.55,-0.44,-12,-15
O=C(C1CCCN(S(=O)(=O)c2cccc3cccnc23)C1)N1CCc2ccccc21 (stereo not given),1.9,7,-27,3.1*,1.8,-0.14,?,-49
COCCn1c(=S)[nH]c2ccc(N(C)C)cc2c1=O,-1.7,0,9,6.3*,-0.078,-0.18,34,-6.2
CNc1nc(-c2ccc(Cl)cc2)cs1,-0.013,-13,8,1.5,nt,-0.67,nt,nt
Cc1c(NC(=O)C2CCCNC2=O)c(=O)n(-c2ccccc2)n1C (stereo not given),-1.7,4,1,0.41,0.0035,0.69*,nt,nt
O=S(=O)(Nc1ccc(N2CCCCC2)cc1)c1cccs1,-0.75,2,-8,2.9,0.91,-0.015,nt,nt
C1=CN2CCC1C(c1ccccc1)C2 (stereo not given),-0.89,12,9,44*,-0.31,-8*,428*,7.6
Cc1ccc(CSCC(=O)N2CCN(Cc3ccc4c(c3)OCO4)CC2)cc1,0.54,nt,nt,nt,nt,nt,nt,nt
CCOc1ccc(N2C(=O)c3cccnc3C2Nc2ccc(OC)cc2)cc1 (stereo not given),1.2,5,12,0.045,0.014,0.04,nt,nt
Cn1c(=O)c2c(nc(N3CCN(Cc4ccccc4)CC3)n2CCCc2ccccc2)n(C)c1=O,0.21,-3,4,4.2*,-0.45,0.013,-5.2,-9.5
CS(=O)(=O)N(Cc1ccccc1)c1ccc(C(=O)N2CCOCC2)cc1,-0.78,4,9,-0.63,-0.87,0.45,nt,nt
Cc1cc(C)c2nc(N3CCC(C(=O)NCCCN4CCCCC4)CC3)sc2c1,2.9,nt,nt,nt,nt,nt,nt,nt
CCOC(=O)C1CCN(C(=O)Nc2ccc3nc(-c4ccco4)c(-c4ccco4)nc3c2)CC1,-0.93,-1,6,84*,-1.5,-12*,392*,?
CCOc1ccccc1C1NC(=O)NC(C)=C1C(=O)OC1CCCC1C (stereo not given),0.059,12,12,-0.063,-0.66,-0.55,nt,nt
Cc1nc2ccccc2n2c(O)c(CC(=O)O)cc12,-0.36,-1,4,269*,-0.013,-0.0013,1125*,1088*
COC(=O)c1ccccc1NC(=O)C(C)NS(=O)(=O)c1ccc(OC)cc1 (stereo not given),0.22,3,2,-0.4,0.45,0.038,nt,nt
COc1cccc(C(=O)Nc2ccc(-c3nnc(-c4ccco4)o3)cc2)c1,0.65,0,4,5.6*,nt,-0.041,-18,?
CCn1c(=O)cc(SCC(=O)NCc2ccc(C)cc2)c2ccccc21,1.4,nt,nt,nt,nt,nt,nt,nt
O=C(O)c1cc(O)c2c(c1)C(=O)c1cccc(O)c1C2=O,0.011,6,-16,67*,1.5,-0.091,189*,?
COC(=O)c1ccccc1NC(=O)C1CCCN(S(=O)(=O)c2ccc(F)cc2)C1 (stereo not given),0.65,18,10,5.5*,-0.012,2.1,5.8,-3.6
CCOC(=O)N1CCN(S(=O)(=O)c2ccc(C)cc2)C1c1ccccc1 (stereo not given),0.12,5,-1,3.2*,-2.7,-0.46,-6.5,-14
CCN(CC)S(=O)(=O)c1ccc(C(=O)OCn2nnc3ccccc3c2=O)cc1,-0.84,nt,nt,6.2*,-1,0.22,-18,?
[O-][n+]1c2c(nn1-c1ccccc1Cl)-c1nonc1CC2,0.94,2,8,0.037,0.6,0.24,nt,nt
COc1ccccc1-n1nc(C(=O)O)c2ccccc2c1=O,-0.3,5,-1,6.6*,-0.21,-0.049,?,-30
CCOC(=O)C1CCCN(c2nc(C)nc3c2oc2ccccc23)C1 (stereo not given),0.21,16,5,1.8*,nt,0.57,-8.2,-29
SMILES,DAT uptake mod,FXIa mix inh,FXIIa inh mix,M1 agonist,D1 allo mod,M1 antagonist,M1 ag confirm,M4 ag counter
Clc1ccc(-c2cn3nc4c(nc3n2)CCCC4)cc1,-0.25,nt,nt,nt,nt,nt,nt,nt
O=C(c1ccc(Br)cc1)N1CCN(S(=O)(=O)c2ccccc2)CC1,0.66,-2,12,0.37,0.87,-0.64,nt,nt
Cc1c(NS(=O)(=O)c2ccccc2)cc(Cl)c(O)c1C,-0.72,4,14,nt,-0.012,nt,nt,nt
O=c1c2cnn(-c3ccccc3)c2ncn1Cc1ccccn1,1.7,7,8,0.61,nt,-0.18,nt,nt
Cc1nnc(NC(=O)C2CCCN(S(=O)(=O)c3ccccc3C(F)(F)F)C2)s1 (stereo not given),0.31,3,-2,16*,1.2,0.17,-30,-44
CCOC(CCNC(=O)c1cn(-c2cccc(C)n2)cn1)OCC,0.055,nt,nt,nt,nt,nt,nt,nt
COc1cccc(CNc2ccc(F)c(Cl)c2)c1,-1.3,nt,nt,nt,nt,nt,nt,nt
Cn1c(=O)n(C)c2cc(S(=O)(=O)NCCc3ccccc3)ccc21,0.014,5,4,-3*,-0.42,-0.25,-16,?
Cc1nn(CC(=O)N(C)C)c(=O)c2ccccc12,-0.33,nt,nt,4.2*,0.8,0.41,-5.6,-25
CC(C)(CC(=O)N1CCN(c2ccc(Cl)cc2)CC1)CC1=NS(=O)(=O)c2ccccc2N1,nt,10,5,11*,nt,-3.2*,?,-46
N#CCCN(CCC#N)C(=O)COc1ccc(Cl)cc1Cl,-0.82,-1,4,0.62,-0.051,-1.2,nt,nt
O=S(=O)(NCCCCCNS(=O)(=O)c1ccccc1)c1ccccc1,-1.2,6,5,-1.7*,1.2,-1.3,16,-6.8
COc1ccccc1NC(=O)Cc1nn(C)c(=O)c2ccccc12,-0.38,2,2,2.7*,-0.56,-0.85,0.79,?
COc1ccc2c(c1)OC(O)(C(F)F)CC2=O (stereo not given),0.22,2,-2,-0.29,0.12,-0.016,nt,nt
COc1ccc2cc3cc(C(=O)NCc4ccc5c(c4)OCO5)oc3nc2c1,0.1,1,-1,2.1*,0.79,-0.51,?,-46
Cc1cc(C)nc(SCC(=O)N2CCC(C(N)=O)CC2)n1,-0.36,7,10,2.7*,-0.02,0.77,?,-44
Cc1cccc2cc(CN(Cc3ccc(F)cc3)C(=O)C(F)(F)F)c3nnnn3c12,-0.85,nt,nt,nt,nt,nt,nt,nt
Cc1ccc(-n2c(C)nc3c(cnn3-c3ccc(F)cc3)c2=O)cc1C,-0.29,-4,-2,3.5*,0.75,-1.2,-15,?
Cc1ccc(CNC(=O)CN(C)S(=O)(=O)c2cccc3nsnc23)cc1,0.18,5,5,-0.053,-0.021,0.57,nt,nt
CCSc1nnc(NC(=O)Cc2cccc(OC)c2)s1,-0.76,nt,nt,nt,nt,nt,nt,nt
